TDP43 rescue: qHTS of TDP-43 Inhibitors. TDP-43 expressing yeast growth rescue, BacTiter-Glo, 24 h. Potency, µM (series often up to 46.1 µM), without a hit: top-dose growth rescue (activation), most hits filed as activators. actives 1.8% (n = 410,000). AID 652104, 2013; note: % of control where 0% means no effect; nearly all actives have a fitted effect of over 50% in size
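Cell-based yeast growth screen: TDP-43 expression induced in galactose, inoculum OD600=0.02 after raffinose pregrowth to mid-log. Read-out BacTiter-Glo luminescence at 24 hr, 30 deg C; inhibition of toxicity seen as signal increase.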
FUS suppressor: qHTS for Suppressors of FUS Proteinopathy: Primary screen using FUS-linked yeast assay; actives 0.24% (n = 390,000); S. cerevisiae FUS-expressing, growth rescue, OD600, 24 h; Potency, µM (series often up to 76.6 µM), actives largely listed as activators;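 note: plate controls were DMSO vehicle for no effect and reference control for full effect; nearly all actives have a fitted effect of over 55% in size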
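S. cerevisiae expressing FUS from galactose induction served as the toxicity model. Growth after 24hr at 30C, read as absorbance at 600 nm, indicates suppression of toxicity; compounds dosed at several concentrations.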
aSyn yeast inh: qHTS of alpha-syn Inhibitors; Yeast expressing alpha-synuclein, growth rescue, BacTiter-Glo, 24 h; Potency, µM (titrated, usually from 46.1 µM), inactives show top-dose growth rescue (activation), hits mostly activators; actives 0.14% (n = 370,000); note: % of control where 0% means no effect; nearly all actives have a fitted effect of over 65% in size
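Screening used galactose-induced yeast with toxic alpha-synuclein levels, exposed to compound for 24 hr at 30 deg C. Cell growth, read with BacTiter-Glo luminescence, gave the measured signal.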
Abeta rescue: qHTS for compounds that reverse cellular toxicity of Amyloid beta (A-beta) peptide in yeast: Primary Screen; Potency, µM (titrated, usually from 46.1 µM), actives largely listed as activators; yeast expressing A-beta42, growth rescue, OD600, 48 h; response scale: 0% DMSO, 100% iron-clioquinol control; actives 0.063% (n = 410,000); note: nearly all actives have a fitted effect of over 55% in size
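Growth rescue measured by 600 nm absorbance after 48 h yeast culture at 30 C with compound. Values normalized between DMSO and an equimolar ferric chloride plus clioquinol control.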
* hit, by the source's call; i = inactive; u = inconclusive; x = no result given; [ ] = remark or other dose. Compounds with a hit are over-represented: about 2.1% of the library has one in this group of screens. Calls come from the whole dose curve; as a rule, active = well fitted curve in the direction sought with a large enough effect; inconclusive = small, poorly fitted or top-dose-only effect, or another doubt; inactive = no such curve, though single readings can be large; an effect the other way counts as inactive or inconclusive. Potency is the fitted concentration of half-maximal effect.

SMILES | TDP43 rescue | FUS suppressor | aSyn yeast inh | Abeta rescue
Cc1ccccc1N(C)S(=O)(=O)c1nnc(NC(=O)C(C)C)s1 | 19% | i | x | i
Cc1cc2ccccc2c[n+]1C | x | x | -3% | x
CCCOc1ccc(F)cc1-c1cc(C(=O)Nc2cc(OC)ccc2OC)[nH]n1 | 5% | i | -12% | i
CCCCSc1ccc2nc(-c3ccc(C#N)cc3)cn2c1 | 11µM* | i | -12% | i
CC#CC(=O)N[C@H]1CC[C@@]23CCCN2C(=O)CCC[C@H]3[C@H]1C | x | i | x | x
COc1ccc(OC)c2sc(NC(=O)c3ccc(S(=O)(=O)N4CCCC4)cc3)nc12 | -3% | i | -5% | i
Cc1nn2c(-c3ccccc3)ccnc2c1Br | 20µM* | i | 4% | i
Cc1ccc(CNC(=O)c2sc3nc4n(c(=O)c3c2C)CCCCC4)cc1 | 25µM* | i | x | i
COc1ccc(C)c2sc(N3CCN(C(=O)c4cccc(F)c4)CC3)nc12 | 19% | i | x | i
O=C(O)c1ccc(-n2nc(C(F)(F)F)c3c2CCCC3)cc1 | 16µM* | i | 10% | i
CC(=O)N1CCc2c(sc3c2c(=O)n(-c2ccccc2)c(=O)n3Cc2cccc(C(F)(F)F)c2)C1 | 3% | i | x | i
O=C(NC1CCCC1)C1(C(=O)C2CC2)CC(c2ccccn2)=NO1 (stereo unspecified) | x | i | x | x
CC(C)C(=O)N1CCN(c2nc3ccc(Cl)cc3s2)CC1 | u | i | 0% | i
CC(=O)c1cccc(NC(=O)c2ccc3c(c2)OCO3)c1 | 13µM* | i | 3% | i
COC(=O)c1cn(CCOc2ccccc2F)c2ccccc12 | 11µM* | i | 9% | u
O=C(Nc1nc(-c2ccco2)cs1)c1ccccc1 | 13µM* | i | -51% | i
CCn1c2ccccc2c2cc(/C=C3\C=Cc4ccccc43)ccc21 | x | x | 10% | x
COc1ccc(C(C)(O)c2nc(/C=C/c3ccccc3)cs2)cc1 (stereo unspecified) | 35µM* | i | u | u
Cc1cccc(NC(=O)CSCC(=O)N(C)Cc2ccc(Cl)c(Cl)c2)c1 | 25µM* | i | 14% | i
CCCCCN(C(=O)CCC(=O)OCC(=O)c1ccc(F)c(F)c1)c1c(N)n(CCCC)c(=O)[nH]c1=O | 11% | 28µM* | 1% | i
CCCC(=O)N1CCN(c2nc3c(OC)ccc(Cl)c3s2)CC1 | 20µM* | i | 21% | i
CCc1ccccc1NC(=O)N1CCOc2ccccc21 | u | i | x | i
COc1cc(/C=C2/C(=O)ON=C2C)cc(Cl)c1O | 6% | i | -10% | u
CCCN1C(=O)/C(=C/c2ccc3c(c2)OCO3)NC1=S | 14µM* | i | -7% | u
CCN1CCN(Cc2ccc(NC(=O)c3cc(NC(=O)c4cc(-c5ccc(OC)cc5)n[nH]4)cc(OC)c3)cc2C(F)(F)F)CC1 | -2% | 28µM* | -6% | i
SMILES | TDP43 rescue | FUS suppressor | aSyn yeast inh | Abeta rescue
Nc1cccc[n+]1C(c1ccnc2ccccc12)[n+]1ccccc1N | x | x | 4% | x
Cc1csc2c(N3CCN(C(=S)Nc4ccc(C(F)(F)F)cc4)CC3)ncnc12 | 6% | i | -3% | i
CN1C(c2ccccc2)=NO[C@]1(C)c1ccccc1 | 7% | i | -3% | i
S=C(Nc1ccccc1)Nc1ccccc1-n1cccc1 | u | i | 16% | 13µM*
CC1CN(C(=O)CCC(=O)Nc2cc(F)ccc2F)c2ccccc2S1 (stereo unspecified) | 11µM* | i | x | i
N#Cc1cc2c(nc1SCC(=O)O)CCCC2 | -5% | i | 1% | i
CCCS(=O)(=O)NCCc1sc2nc(-c3ccc(F)cc3)nn2c1C | 24% | i | x | i
Cc1ccc(NC(=O)CN2C(=O)CCSc3ccccc32)c(C)c1 | 16µM* | i | 3% | i
CS(=O)(=O)OC12CCCN(C1)/C(=C/c1ccc(Cl)cc1)C2 (stereo unspecified) | x | i | x | x
O=C1CC(c2ccc(Br)cc2)c2c(ccc3ccccc23)N1 (stereo unspecified) | 35µM* | i | x | i
C[C@H](CO)N1C[C@H](C)[C@@H](CN(C)C(=O)Nc2ccc(C(F)(F)F)cc2)Oc2c(NC(=O)NC3CCCCC3)cccc2C1=O | -2% | 28µM* | 7% | i
O=C(CCl)c1ccc2c(c1)CCCC2 | x | x | -26% | x
CCCSc1nc2c([nH]c3ccccc32)c(=O)n1C | 11% | i | x | i
Cc1ccc(N2CCN(C(=O)c3ccccc3F)CC2)c(C)c1 | u | i | -20% | i
Clc1ccc([C@H]2OC[C@@]3(CNCC4CC4)CS[C@H](c4ccc(Cl)cc4)N23)cc1 | x | i | x | x
O=C(/C=C/c1cn(-c2ccccc2)nc1-c1cccc(Cl)c1)N1CCN(c2ccccn2)CC1 | 14µM* | u | -10% | i
COC(=O)[C@]12C[C@H](CC(=O)NCC34CC5CC(CC(C5)C3)C4)C(=O)N(Cc3ccco3)C1=C[C@H](C(C)C)O[C@@H]2C1CC1 | x | 25µM* | x | x
Cc1ccc(/C(O)=C2\C(=O)C(=O)N(CCc3c[nH]c4ccccc34)C2c2cccnc2)cc1 (stereo unspecified) | -17% | 35µM* | -2% | i
CCCN1CNc2c(c(=O)[nH]c(=S)n2CCc2ccccc2OC)C1 | x | x | -7% | x
Cn1c(CNc2ccccc2F)nc2ccccc21 | x | i | x | x
COc1cccc(/C=C/C(=O)c2cccc([N+](=O)[O-])c2)c1OC | 11µM* | i | -1% | i
Clc1ccc(-c2nc3ccc(Cl)cn3c2Cc2ccccc2)cc1 | 20µM* | i | 25% | i
CC(=O)c1ccc(NC(=O)c2nc(-c3ccccc3)n(-c3ccc(C)cc3)n2)cc1 | 18µM* | u | x | i
Cc1ccc(S(=O)(=O)N2[C@@H](c3ccc(F)cc3)C(C(=O)O)=CC[C@H]2c2ccc3c(c2)OCO3)cc1 | 18µM* | i | -14% | i
O=C(Cc1ccc(Br)cc1)c1ccc(O)cc1O | u | i | -11% | i
COc1cccc(CNC(=O)c2cccc(NC(=O)c3nsc4ccccc34)c2)c1 | 35µM* | i | x | i
c1ccc(-c2cnc(-c3ccccn3)nn2)cc1 | 22µM* | i | 25% | i
O=C(CNC(=O)C1CCCCC1)OCC(=O)c1ccc(C2CCCCC2)cc1 | x | x | 4% | x
COc1ccc([C@H]2CC(=O)C=C(c3cc(C)ccc3OC)C2)cc1 | u | i | 8% | i
COc1cc(-c2c(C(=O)c3ccccc3)[nH]c(N)c2C(N)=O)ccc1O | x | i | x | x

High-throughput results deposited in PubChem by National Center for Advancing Translational Sciences (NCATS).
